{
  "source": "the supplement of paper PMC9446081",
  "note": "About 220 (0.56%) of roughly 39,000 compounds showed activity. Many of the other results were omitted from the sample, so actives are more common in it than they were.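 Also: Wild-type cells incubated without shaking, value is the mean of two biological replicates.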",
  "data": [
    {"system": "Escherichia coli K-12 BW25113", "test": "relative growth (OD600 normalised to plate interquartile mean) (fraction); higher = less growth inhibition, active = 0.2 or less", "conditions": "50 µM; LB; incubation time: overnight (16-24 h)", "values": [
      {"smiles": "C[C@@H]1CN([C@@H](C)CO)C(=O)c2cc(NC(=O)C3CCCCC3)ccc2O[C@@H](C)CCCCO[C@H]1CN(C)Cc1ccc(C(=O)O)cc1", "relative growth": "0.977 (inactive)"},
      {"smiles": "COc1ccc(NC(=O)Nc2ccc3c(c2)C(=O)N([C@@H](C)CO)C[C@H](C)[C@H](CN(C)S(C)(=O)=O)O3)cc1", "relative growth": "0.991 (inactive)"},
      {"smiles": "COc1ccccc1S(=O)(=O)N(C)C[C@H]1OCc2cn(nn2)CCCC(=O)N([C@@H](C)CO)C[C@H]1C", "relative growth": "1.05 (inactive)"},
      {"smiles": "CCN1CCN(C(=O)N[C@@H](C(=O)N[C@@H]2C(=O)N3[C@@H]2SC(C)(C)[C@@H]3C(=O)O)c2ccccc2)C(=O)C1=O", "relative growth": "0.606 (inactive)"},
      {"smiles": "Cc1c(-c2ccccc2)n(C[C@@H](O)CN)c2ccccc12", "relative growth": "0.892 (inactive)"},
      {"smiles": "Cc1ccc(S(=O)(=O)Nc2ccc3c(c2)C(=O)N([C@H](C)CO)C[C@@H](C)[C@@H](CN(C)C(=O)c2ccccc2)OCCCC[C@H](C)O3)cc1", "relative growth": "1.01 (inactive)"},
      {"smiles": "CN(C)[C@@H]1C(=O)C(C(=O)NCN2CCCC2)=C(O)[C@@]2(O)C(O)=C3C(=O)c4c(O)cccc4[C@@](C)(O)[C@H]3C[C@@H]12", "relative growth": "0.516 (inactive)"},
      {"smiles": "CC[C@H]1OC(=O)[C@H](C)[C@@H](O[C@H]2C[C@@](C)(OC)[C@@H](O)[C@H](C)O2)[C@H](C)[C@@H](O[C@@H]2O[C@H](C)C[C@H](N(C)C)[C@H]2O)[C@](C)(OC)C[C@@H](C)C(=O)[C@H](C)[C@@H](O)[C@]1(C)O", "relative growth": "0.0351 (active)"},
      {"smiles": "Cc1ccc(S(=O)(=O)N(C)C[C@@H]2Oc3ccc(NS(=O)(=O)c4ccc(F)cc4)cc3C(=O)N([C@H](C)CO)C[C@@H]2C)cc1", "relative growth": "1.08 (inactive)"},
      {"smiles": "Cc1cn([C@H]2CC[C@@H](CO)O2)c(=O)[nH]c1=O", "relative growth": "0.531 (inactive)"},
      {"smiles": "CN(C)CCN1CCc2ncc(Cn3cncn3)n2CC1", "relative growth": "0.99 (inactive)"},
      {"smiles": "C=CC1=C(C(=O)O)N2C(=O)[C@@H](NC(=O)/C(=N\\O)c3csc(N)n3)[C@H]2SC1", "relative growth": "0.0321 (active)"},
      {"smiles": "CC1C(NC(=O)C(=NOC(C)(C)C(=O)O)c2csc(N)n2)C(=O)N1S(=O)(=O)O", "note": "(stereo not given)", "relative growth": "0.0499 (active)"},
      {"smiles": "C[C@@H]1CCCCO[C@@H](CN(C)CC2CCCCC2)[C@@H](C)CN([C@H](C)CO)C(=O)c2cc(N(C)C)ccc2O1", "relative growth": "1 (inactive)"},
      {"smiles": "COc1ccc(S(=O)(=O)Nc2ccc3c(c2)C(=O)N([C@@H](C)CO)C[C@@H](C)[C@H](CN(C)S(=O)(=O)c2cn(C)cn2)OCCCC[C@H](C)O3)cc1", "relative growth": "0.989 (inactive)"},
      {"smiles": "CC1=C(C(=O)O)N2C(=O)C(NC(=O)C(N)c3ccccc3)C2SC1", "note": "(stereo not given)", "relative growth": "1.03 (inactive)"},
      {"smiles": "Cc1cc(C(=O)Nc2cccc3c2O[C@@H](CN(C)S(=O)(=O)c2ccccc2)[C@H](C)CN([C@@H](C)CO)C3=O)n(C)n1", "relative growth": "1.01 (inactive)"},
      {"smiles": "C[C@@H]1CN([C@@H](C)CO)C(=O)c2cc(N(C)C)ccc2O[C@@H](C)CCCCO[C@@H]1CN(C)C(=O)Nc1ccc(C(F)(F)F)cc1", "relative growth": "0.928 (inactive)"},
      {"smiles": "Cc1ccc(S(=O)(=O)N(C)C[C@@H]2Oc3ccc(NS(=O)(=O)c4cccs4)cc3CC(=O)N([C@H](C)CO)C[C@H]2C)cc1", "relative growth": "1 (inactive)"},
      {"smiles": "COc1ccc2c3c([nH]c2c1)[C@H](CO)N(C[C@]13CN(C1)C(=O)Cc1cccnc1)S(=O)(=O)c1ccc(cc1)C", "relative growth": "0.987 (inactive)"},
      {"smiles": "CNC1CCC(c2ccc(Cl)c(Cl)c2)c2ccccc21.Cl", "note": "(stereo not given)", "relative growth": "0.261 (inactive)"},
      {"smiles": "COc1ccc(NC(=O)N(C)C[C@@H]2OCCCC[C@@H](C)Oc3ccc(NC(=O)Nc4ccccc4)cc3C(=O)N([C@H](C)CO)C[C@@H]2C)cc1", "relative growth": "1.01 (inactive)"},
      {"smiles": "COc1ccc(CN(C)C[C@@H]2Oc3c(NC(=O)Nc4ccc(C(F)(F)F)cc4)cccc3C(=O)N([C@@H](C)CO)C[C@H]2C)cc1", "relative growth": "0.818 (inactive)"},
      {"smiles": "O=C(C[C@H]1CC[C@@H](NC(=O)c2cccnc2)[C@H](CO)O1)NCCN1CCCCC1", "relative growth": "1 (inactive)"},
      {"smiles": "CCCN1C[C@@H](C)[C@H](OC)CN(C)C(=O)c2ccc(NS(=O)(=O)c3cn(C)cn3)cc2OC[C@@H]1C", "relative growth": "1 (inactive)"},
      {"smiles": "CN(C)c1cc(CNCC(C)(C)C)c(O)c2c1C[C@H]1C[C@H]3[C@H](N(C)C)C(=O)[C@H](C(N)=O)C(=O)[C@@]3(O)C(=O)[C@@H]1C2=O", "relative growth": "0.0692 (active)"},
      {"smiles": "CN(C)C1C(O)=C(C(N)=O)C(=O)C2(O)C(O)=C3C(=O)c4c(O)ccc(Cl)c4C(O)C3CC12.Cl", "note": "(stereo not given)", "relative growth": "0.0565 (active)"},
      {"smiles": "COc1ccc(S(=O)(=O)N2C[C@H](O)COC[C@@H]3O[C@@H](CC(=O)NCCCN4CCOCC4)CC[C@H]32)cc1", "relative growth": "0.999 (inactive)"},
      {"smiles": "O=C(C[C@H]1C[C@@H]2c3cc(NC(=O)Cc4ccncc4)ccc3O[C@@H]2[C@@H](CO)O1)NCCN1CCCCC1", "relative growth": "0.983 (inactive)"},
      {"smiles": "CON=C(C(=O)NC1C(=O)N2C(C(=O)OCOC(=O)C(C)(C)C)=C(C=Cc3scnc3C)CSC12)c1csc(N)n1", "note": "(stereo not given)", "relative growth": "0.0492 (active)"}
    ]}
  ]
}
